Source: PubChem (several laboratories)
NR3A LBD binder – binders of NR3A ligand-binding domain, primary screen, biophysical, differential scanning fluorimetry, uHTS. Tm shift relative to glycine control, % at 25 µM. actives 2.5% (n = 340,000). Glutamate receptor ionotropic, NMDA 3A (GRIN3A) ligand-binding domain. NR3A LBD differential scanning fluorimetry, Tm shift; 0% = protein alone, 100% = glycine-bound protein. AID 1259313, 2017;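 active = melting temperature shift of at least 10% of the positive control shift, at one fixed dose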
Vif inh – HIV Vif self-association inhibitors, primary screen, imaging, HEK293T, single point; inhibition, % at 7.49 µM; HEK293T cells, Vif self-association by quenched fluorescence, 24 h; actives 0.35% (n = 340,000); AID 602346, 2012; in the data active = inhibition above about 50%, passing the limit was not always enough
SKN-1 block – suppressors of acrylamide-induced Pgst-4::GFP reporter in worms, primary screen, SKN-1 inhibitor project, whole organism, uHTS, GFP/RFP fluorescence ratio, strain VP596 | C. elegans VP596 Pgst-4::GFP/RFP ratio, 24 h | inhibition, % at 21.8 µM | actives 0.49% (n = 360,000) | AID 624304, 2012;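 active = interference check ratio from 0.5 to 1.5 plus GFP to RFP signal ratio inhibition reaching or exceeding a fixed threshold, cut at about 30% in these data, passing the limit was not always enough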
NadD block – inhibitors of S. aureus NadD, primary screen, biochemical, colorimetric, uHTS | purified NadD enzyme, colorimetric absorbance read-out | actives 0.78% (n = 360,000) | inhibition, % at 20 µM; in the data active = inhibition above about 26%
esBAF inh – Bmi1 luciferase reporter increase in mESCs, primary screen, esBAF inhibitor project, mouse ES cells, Bmi1 luciferase knock-in, single point. 24 h; 100% = twice the neutral-well signal. actives 2% (n = 350,000). reporter increase, % at 12.5 µM; in the data active = activation above about 40%;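 also: 0% = median of the plate's neutral control wells and 100% = double that signal; a rise in the Bmi1 reporter signal indicates esBAF inhibition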
SMARCA2 act – SMARCA2 (BRM) function activators, primary screen, cell-based, luminescence, high throughput; MG213 cells, MMTV-luciferase reporter, dexamethasone, overnight; activation, % at 9.1 µM; actives 1% (n = 370,000); AID 652017, 2013; in the data active = activation above about 7.8%;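 also: 0% = vehicle wells and 100% = reference activator wells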
* hit, by the source's call; i = inactive; u = inconclusive; x = not tested or not shown. This is a sample that favours compounds with a hit; in the whole collection about 5.2% have one here.

SMILES	NR3A LBD binder	Vif inh	SKN-1 block	NadD block	esBAF inh	SMARCA2 act
Cn1c(=O)c2cc(S(=O)(=O)Nc3ccc4c(c3)OCO4)ccc2n(C)c1=O	0	-1	4	2	-16	-2
O=C(C[C@H]1CC[C@@H]2[C@H](COC[C@@H](O)CN2S(=O)(=O)c2cccc(F)c2)O1)NCCCN1CCOCC1	x	x	x	x	0	x
C/C(Cn1nnc([N+](=O)[O-])n1)=N\NC(=O)c1ccccc1	0	20	-6	2	10	4
CCN(CC)c1ccc2cc(S(=O)(=O)c3ccc(Cl)cc3)c(=O)oc2c1	-4	i	-22	1	15	-1
Cc1cc(C(=O)Nc2cccc3c2O[C@@H](CN(C)S(=O)(=O)c2c(C)noc2C)[C@@H](C)CN([C@H](C)CO)C3=O)n(C)n1	x	x	x	x	-2	x
CC(/C=C1\SC(=S)N(NC(=O)c2ccccc2C)C1=O)=C\c1ccccc1	2	-2	-2	14	x	-2
N/C(=N\OC(=O)CC1CCCCC1)c1ccc(Cl)cc1	1	2	8	-6	41*	1
C[C@@H]1CN([C@H](C)CO)C(=O)c2cccc(NC(=O)C3CCCCC3)c2O[C@@H]1CN(C)Cc1ccncc1	x	x	x	x	1	x
C[C@H]1CN([C@@H](C)CO)C(=O)Cc2cc(NC(=O)Cc3cn(C)c4ccccc34)ccc2O[C@H]1CN(C)S(=O)(=O)c1ccccc1	x	x	x	x	-2	x
O=C(CCCN1C(=O)/C(=C/c2ccccc2)SC1=S)Nc1cccc(O)c1	12*	x	18	10	x	0
CC(=O)Oc1ccc2occ(C(=O)c3cccs3)c2c1	0	0	28	-6	60*	2
COc1ccccc1OCC(O)COC(N)=O (stereo not given)	13*	7	-1	-2	-7	-3
Cc1ccccc1C(=O)NCCSc1ccccc1	-1	2	-12	-6	55*	6
CC(C)NC(=O)NCC[C@H]1CC[C@@H](NS(=O)(=O)c2ccc(-c3ccccc3)cc2)[C@H](CO)O1	x	x	x	x	9	x
CC(=O)c1ccc(NC(=O)CSc2ccsc2[N+](=O)[O-])cc1	12*	x	8	-1	x	4
Cc1ccsc1C(=O)OCC(=O)N1CCc2ccccc2C1	4	-4	-1	-4	57*	5
COC(=O)c1ccc(C#Cc2ccccc2)o1	-3	-7	37*	-5	31	4
O=C(N[C@@H]1CC[C@@H](CCNC(=O)C2CC2)O[C@@H]1CO)c1ccncc1	x	x	x	x	1	x
Cc1ccc(-c2cnc3c(c2)C(=O)N([C@H](C)CO)C[C@@H](C)[C@H](CN(C)C(=O)c2ccc(F)cc2)O3)cc1	x	x	x	x	-1	x
CC1(C(=O)NS(=O)(=O)c2cccc(OC(F)F)c2)CCN1C(=O)c1ccco1 (stereo not given)	x	59*	-2	1	4	0
COC(=O)c1ccc(N2C(=O)CC(SCCN)C2=O)cc1 (stereo not given)	12*	19	-7	-5	0	0
Cc1cccc(Nc2nc(-c3ccc(F)cc3)cs2)n1	-1	-5	16	-3	u	3
CCCNC(=O)C[C@H]1CC[C@@H]2[C@H](COc3ccc(NC(=O)NCC)cc3C(=O)N2C)O1	x	x	x	x	0	x
C/C=C/c1ccc([C@H]2[C@@H](CNC(C)C)N(Cc3cccnc3)[C@H]2CO)cc1	x	x	x	x	-2	x
CC(C)NC(=O)N(C)C[C@H]1Oc2ccc(NS(=O)(=O)c3ccccc3)cc2CC(=O)N([C@H](C)CO)C[C@@H]1C	x	x	x	x	-3	x
SMILES	NR3A LBD binder	Vif inh	SKN-1 block	NadD block	esBAF inh	SMARCA2 act
O=C(NNC(=O)c1ccccc1O)c1ccc(Br)cc1	-1	-2	-11	7	31	5
Cc1ccc(C)c(N2CCN(C(=O)CCc3nc(-c4ccccc4)no3)CC2)c1	15*	x	16	0	6	-4
Cc1cc(C)c(CSc2ncc(-c3ccc([N+](=O)[O-])cc3)[nH]2)c(C)c1	12*	2	-16	8	1	-1
CNC(=O)c1ccsc1NC(=O)c1ccc2c(c1)CCCC2	-1	-12	5	-7	56*	5
Cc1sc2nc(-c3cccs3)oc(=O)c2c1C	-2	27	-18	-4	10	0
C[C@@H]1CCCCO[C@@H](CN(C)S(=O)(=O)c2cccs2)[C@H](C)CN([C@H](C)CO)C(=O)c2cc(NC(=O)c3ccccc3)ccc2O1	x	x	x	x	-3	x
O=C(COC(=O)/C=C/c1cnc2ccccc2n1)NCC(F)(F)F	1	-5	12	0	4	-2
CC(C)(C)c1csc(NC(=O)C2COc3ccccc3O2)n1 (stereo not given)	4	2	23	-5	55*	4
COc1ccc(NC(=O)Nc2ccc3oc(C)nc3c2)cc1	25*	1	-6	9	x	5
CCN(C[C@@H]1[C@@H](c2ccccc2)[C@H](CO)N1C(C)=O)C(=O)NC1CCCC1	x	x	x	x	0	x
COCC(=O)Nc1ccc2c(c1)[C@H]1C[C@H](CC(=O)NCc3cccc(F)c3)O[C@@H](CO)[C@H]1O2	x	x	x	x	0	x
O=C(Oc1ccc(/C=N/NC(=O)c2ccccc2F)cc1)c1ccccc1	1	12	-11	2	47*	0
CC(C)S(=O)(=O)c1csc(NC(=O)Nc2ccc(Cl)cc2)c1	33*	-7	-7	-2	x	3
COc1ccc(/C=C2/SC(=O)N(CC(O)Cn3c4ccccc4c4ccccc43)C2=O)cc1 (stereo not given)	13*	3	7	19	x	1
CCn1c(=NC(=O)CS(=O)(=O)c2ccc(C)cc2)sc2cccc(OC)c21	3	-17	10	-5	x	-3
c1ccc(-n2nnc(-c3nccs3)n2)cc1	3	16	36*	-5	1	6
